Laboratory results published in PubChem BioAssay AID1159580 (chemical genetic matrix, 2015).
Several values for one entry are separate records, joined by “and”; a condition that tells them apart may be missing. Equal entries are not always repeated. About 2,000 (36%) of roughly 5,500 compounds were called active. Roughly 18% stayed inconclusive and do not appear here. Cut-off read from the data, not from the text of the source: active = normalized growth mostly below about 0.91 (no sharp cut-off); inconclusive = no clear call, values can overlap the other calls; inactive = mostly above about 0.92. This is one part of the list.

Experiment: chemical genetic growth profiling, strain panel (AID 1159580);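 note: tested at 20 µM; growth read once vehicle control cultures reached saturation at 30 °C; 1 = growth at the plate median or of vehicle wells; lower values mean less growth of the strain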
Details: growth OD

Measured: normalized growth

NS(=O)(=O)c1cc2c(cc1Cl)NC=NS2(=O)=O
inactive: S. cerevisiae deletion strains, locus YJR075W, strain HOC1, active compounds read low 1.02 | S. cerevisiae deletion strains, locus YKL009W, strain mrt4, active compounds read low 1.02 | S. cerevisiae deletion strains, locus YKL068W, active compounds read low 0.998 | S. cerevisiae deletion strains, locus YKL085W, strain MDH1 (second series), active compounds read low 0.998 | S. cerevisiae deletion strains, locus YKL085W, strain MDH1, active compounds read low 0.998 | S. cerevisiae deletion strains, locus YKL160W, strain elf1, active compounds read low 1.01 | S. cerevisiae deletion strains, locus YKL190W, strain CNB1, active compounds read low 1.01 | S. cerevisiae deletion strains, locus YKR001C, strain vps1, active compounds read low 0.988 | S. cerevisiae deletion strains, locus YKR026C, strain gcn3, active compounds read low 0.98 | S. cerevisiae deletion strains, locus YKR091W, strain srl3, active compounds read low 1.01 | S. cerevisiae deletion strains, locus YLL001W, strain dnm1, active compounds read low 1.01 | S. cerevisiae deletion strains, locus YLL026W, active compounds read low 0.99 | S. cerevisiae deletion strains, locus YLL041C, strain sdh2, active compounds read low 1 | S. cerevisiae deletion strains, locus YLR027C, strain aat2, active compounds read low 1.01 | S. cerevisiae deletion strains, locus YLR039C, strain RIC1, active compounds read low 1.02 | S. cerevisiae deletion strains, locus YLR058C, strain SHM2, active compounds read low 1.01 | S. cerevisiae deletion strains, locus YLR102C, strain apc9, active compounds read low 0.99 | S. cerevisiae deletion strains, locus YLR113W, strain HOG1, active compounds read low 0.939 | S. cerevisiae deletion strains, locus YLR221C, strain rsa3, active compounds read low 0.994 | S. cerevisiae deletion strains, locus YLR258W, strain gsy2, active compounds read low 1.01 | S. cerevisiae deletion strains, locus YLR262C, strain YPT6 (second series), active compounds read low 1 | S. cerevisiae deletion strains, locus YLR262C, strain YPT6, active compounds read low 1.02 | S. cerevisiae deletion strains, locus YLR268W, strain sec22, active compounds read low 0.996 | S. cerevisiae deletion strains, locus YLR320W, strain mms22, active compounds read low 0.988 | S. cerevisiae deletion strains, locus YLR330W, strain CHS5, active compounds read low 1.01 | S. cerevisiae deletion strains, locus YLR342W, strain FKS1 (second series), active compounds read low 1.02 | S. cerevisiae deletion strains, locus YLR342W, strain FKS1, active compounds read low 0.999 | S. cerevisiae deletion strains, locus YLR357W, strain rsc2, active compounds read low 0.985 | S. cerevisiae deletion strains, locus YLR370C, strain arc18, active compounds read low 1 | S. cerevisiae deletion strains, locus YLR371W, strain rom2, active compounds read low 0.997 | S. cerevisiae deletion strains, locus YLR384C, strain iki3, active compounds read low 1.01 | S. cerevisiae deletion strains, locus YLR418C, strain cdc73, active compounds read low 1.02 | S. cerevisiae deletion strains, locus YML016C, strain PPZ1, active compounds read low 1 | S. cerevisiae deletion strains, locus YML032C, strain rad52, active compounds read low 0.982 | S. cerevisiae deletion strains, locus YML120C, strain ndi1, active compounds read low 0.994 | S. cerevisiae deletion strains, locus YML124C, strain tub3, active compounds read low 0.996 | S. cerevisiae deletion strains, locus YMR058W, strain fet3, active compounds read low 1 | S. cerevisiae deletion strains, locus YMR078C, strain ctf18, active compounds read low 0.984 | S. cerevisiae deletion strains, locus YMR125W, strain sto1, active compounds read low 0.998 | S. cerevisiae deletion strains, locus YMR129W, active compounds read low 1 | S. cerevisiae deletion strains, locus YMR205C, strain PFK2, active compounds read low 1 | S. cerevisiae deletion strains, locus YMR223W, strain ubp8, active compounds read low 1 | S. cerevisiae deletion strains, locus YMR231W, strain pep5, active compounds read low 0.999 | S. cerevisiae deletion strains, locus YMR263W, strain SAP30, active compounds read low 1.02 and 0.996 | S. cerevisiae deletion strains, locus YMR307W, strain GAS1, active compounds read low 0.978 and 1.01 | S. cerevisiae deletion strains, locus YNL067W, strain RPL9B, active compounds read low 1.01 | S. cerevisiae deletion strains, locus YNL071W, strain lat1, active compounds read low 0.999 | S. cerevisiae deletion strains, locus YNL128W, strain TEP1, active compounds read low 1.02 | S. cerevisiae deletion strains, locus YNL153C, strain GIM3, active compounds read low 1.02 | S. cerevisiae deletion strains, locus YNL175C, strain NOP13, active compounds read low 0.975 | S. cerevisiae deletion strains, locus YNL183C, strain NPR1, active compounds read low 0.907 | S. cerevisiae deletion strains, locus YNL197C, strain WHI3, active compounds read low 0.969 | S. cerevisiae deletion strains, locus YNL209W, strain ssb2, active compounds read low 1.01 | S. cerevisiae deletion strains, locus YNL224C, strain SQS1, active compounds read low 0.987 | S. cerevisiae deletion strains, locus YNL233W, strain BNI4, active compounds read low 1.02 | S. cerevisiae deletion strains, locus YNL248C, strain rpa49, active compounds read low 1.04 | S. cerevisiae deletion strains, locus YNL250W, strain rad50, active compounds read low 0.989 | S. cerevisiae deletion strains, locus YNL271C, strain bni1, active compounds read low 0.982 | S. cerevisiae deletion strains, locus YNL298W, strain CLA4, active compounds read low 1 | S. cerevisiae deletion strains, locus YNL307C, strain MCK1, active compounds read low 1.01 | S. cerevisiae deletion strains, locus YNL322C, strain KRE1 (second series), active compounds read low 1.01 | S. cerevisiae deletion strains, locus YNL322C, strain KRE1, active compounds read low 1.01 | S. cerevisiae deletion strains, locus YNR049C, strain mso1, active compounds read low 1.01 | S. cerevisiae deletion strains, locus YNR052C, strain pop2, active compounds read low 0.996 | S. cerevisiae deletion strains, locus YOL006C, strain TOP1, active compounds read low 1.05 | S. cerevisiae deletion strains, locus YOL012C, strain htz1 0.596 | S. cerevisiae deletion strains, locus YOL147C, strain pex11, active compounds read low 1 | S. cerevisiae deletion strains, locus YOR001W, strain rrp6, active compounds read low 1.02 | S. cerevisiae deletion strains, locus YOR061W, strain CKA2, active compounds read low 1.01 | S. cerevisiae deletion strains, locus YOR069W, strain VPS5, active compounds read low 1 | S. cerevisiae deletion strains, locus YOR070C, strain gyp1, active compounds read low 1.01 | S. cerevisiae deletion strains, locus YOR080W, strain dia2, active compounds read low 0.986 | S. cerevisiae deletion strains, locus YOR083W, strain WHI5 (second series), active compounds read low 0.968 | S. cerevisiae deletion strains, locus YOR083W, strain WHI5, active compounds read low 0.989 | S. cerevisiae deletion strains, locus YOR106W, strain vam3, active compounds read low 1 | S. cerevisiae deletion strains, locus YOR136W, strain idh2, active compounds read low 0.999 | S. cerevisiae deletion strains, locus YOR144C, strain elg1, active compounds read low 0.998 | S. cerevisiae deletion strains, locus YOR184W, strain ser1, active compounds read low 1 | S. cerevisiae deletion strains, locus YOR231W, strain MKK1, active compounds read low 0.979 | S. cerevisiae deletion strains, locus YOR265W, strain rbl2, active compounds read low 1 | S. cerevisiae deletion strains, locus YOR270C, strain vph1, active compounds read low 1.02 | S. cerevisiae deletion strains, locus YOR290C, strain snf2, active compounds read low 0.996 | S. cerevisiae deletion strains, locus YOR316C, strain cot1, active compounds read low 1 | S. cerevisiae deletion strains, locus YPL051W, strain arl3, active compounds read low 1 | S. cerevisiae deletion strains, locus YPL055C, strain LGE1, active compounds read low 1.04 and 0.991 | S. cerevisiae deletion strains, locus YPL078C, strain atp4, active compounds read low 1 | S. cerevisiae deletion strains, locus YPL106C, strain sse1, active compounds read low 1.01 | S. cerevisiae deletion strains, locus YPL240C, strain hsp82, active compounds read low 1 | S. cerevisiae deletion strains, locus YPL241C, strain CIN2, active compounds read low 1.01 | S. cerevisiae deletion strains, locus YPL256C, strain CLN2, active compounds read low 0.932 | S. cerevisiae deletion strains, locus YPR119W, strain clb2, active compounds read low 0.997 | S. cerevisiae deletion strains, locus YPR141C, strain kar3, active compounds read low 0.997 | S. cerevisiae deletion strains, locus YPR163C, strain tif3, active compounds read low 0.998 | S. cerevisiae deletion strains, locus YPR167C, strain met16, active compounds read low 1 | S. cerevisiae deletion strains, strain wtn01, active compounds read low 1 | S. cerevisiae strains, strain wild type, active compounds read low 1.02
